Compound activity (PubChem BioAssay)
Pf Dd2 inh – Plasmodium falciparum Dd2 growth inhibition; P. falciparum Dd2 growth, SYBR Green, 72 h; Potency, µM (series often up to 28.9 µM), usual class: inhibitors; 120,000 compounds, 4.3% hits; AID 1347417; active means well fitted inhibition curve with a large enough effect; further: nearly all actives have a fitted effect of over 65% in size
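Infected erythrocytes (Dd2, 0.3% parasitemia, 2.5% hematocrit final) are added to compound in RPMI-1640/Albumax II medium, grown 72 h at 37C in low oxygen, then lysed with saponin/Triton-X containing SYBR Green and read by fluorescence.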
Of the large screens only hits and unclear results are named; the others gave an inactive call. The entries come from a sample that favours hits as a whole.

COc1cc(CN2CCc3nc(N4CCN(c5ncccn5)CC4)ncc3C2)cc(OC)c1OC	Pf Dd2 inh 7.9µM
OCC(O)CNc1nccc(C2(c3ccccc3Cl)CCNCC2)n1 (configuration not stated)	none
COc1cc(F)ccc1-c1cc(-c2ccc(=O)[nH]c2)c2cncn2c1	none
CCOc1ccccc1CNC(=O)C1CCN(c2nnc(C)c3c(C)n(-c4ccc(C)cc4)nc23)CC1	Pf Dd2 inh 7.1µM
COc1cc(CNC(=O)c2ccc(NC(=O)N3CCCCc4ccccc43)cc2)cc(OC)c1OC	none
COc1cccc(CC(=O)N2CCC3(CC2)NC(=O)N(c2cccc(F)c2)N3)c1	none
CCOc1cccc(C2c3c(oc4ccc(F)cc4c3=O)C(=O)N2CCc2ccc(OC)cc2)c1 (configuration not stated)	none
C1=C(c2cc(-c3ccncc3)cn3cncc23)CCOC1	none
COc1ccc(-c2cc(-c3ccc(OC)nc3)cn3cncc23)cc1	Pf Dd2 inh 2.5µM
Cc1ccc2nc(N(Cc3cccnc3)C(=O)C3CCCCC3)sc2c1	Pf Dd2 inh 2.5µM
Cc1ccc(C2(O)CCN(C(=O)c3ccc4ncccc4c3)CC2)nc1	Pf Dd2 inh 4µM
O=C(CN1CC2CC(C1)[C@H]1CCCC(=O)N1C2)NCc1cccc(C(F)(F)F)c1 (some centres not stated)	none
CCOc1ccc(Cl)cc1CN(C)C(=O)C1CC(=O)N(CC)C1 (configuration not stated)	none
CC(=O)N1CC2(CCCN(Cc3cccc(C(N)=O)c3)C2)Cc2ccccc21 (configuration not stated)	none
O=C(Nc1cccc(-c2ccc(N3CCOCC3)nn2)c1)Nc1ccc2c(c1)CCC2	none
NCC(=O)N1CCCC2(Cc3ccccc3CN2C(=O)Cc2cccc(Cl)c2)C1 (configuration not stated)	Pf Dd2 inh 13µM
O=C1c2ccccc2OCC2(CCN([S+](=O)([O-])c3cccc(C(F)(F)F)c3)C2)N1[S+](=O)([O-])c1cccc(C(F)(F)F)c1 (configuration not stated)	none
COCCCN1C(=O)c2[nH]nc(-c3cc(C)ccc3O)c2C1c1ccc(F)cc1 (configuration not stated)	none
O=C(NC1CCCCC1)c1cc2c(Cl)nc3ccccc3c2s1	none
Cc1ccccc1OCC(=O)Nc1ccc2oc(-c3ccc(F)cc3)nc2c1	none
CC(C)=CCN1Cc2ccccc2NC(=O)C12CCNC2 (configuration not stated)	none
CCc1ccc2nc(N(Cc3cccnc3)C(=O)c3cccs3)sc2c1	Pf Dd2 inh 3.2µM
CC(=O)NCC(=O)N1Cc2ccccc2CC2(CCCN2Cc2ccccc2)C1 (configuration not stated)	none
COc1ccccc1C(=O)N1C[C@@H](COc2ccccc2)[C@H](C(N)=O)C1	none
Cc1ccc(Cl)cc1NC(=O)C1CCN(c2nnc(C)c3c(C)n(-c4ccccc4)nc23)CC1	none
CC(=O)NCCC1CCCN(Cc2oc3ccc(C)cc3c2C)C1 (configuration not stated)	none
COc1ccccc1CNc1nc2ccccc2c2nc(-c3cccnc3)nn12	none
CSc1ccc(-c2ccc(=O)n3c2[C@@H]2C[C@@H](CN(S(=O)(=O)c4cccs4)C2)C3)cc1	Pf Dd2 inh 8.9µM
Cc1cn2nc(C(=O)NCc3ccccc3Cl)cc2c(N2CCCC2)n1	Pf Dd2 inh 8.9µM
Cc1noc(C)c1-c1cc2c(c(-c3ccccc3)c1)C(=O)N(C)C2	none
Cc1cc(S(=O)(=O)N2CCC(Oc3ccc(C(N)=O)cn3)CC2)ccc1Cl	none
COc1cccc(C2c3c(oc4ccc(C)cc4c3=O)C(=O)N2CCCN2CCOCC2)c1OC (configuration not stated)	none
COc1cccc(CN[C@@H]2CCC[C@@H](C(=O)NCc3cc(C)on3)CC(=O)N(C)C2)c1	none
O=C(NCc1ccccc1)[C@@H]1Cc2nc[nH]c2CN1C(=O)NC1CCCCC1	none
CCC1(C(=O)NCCc2ccccc2)CCCCC(=O)N1 (configuration not stated)	none
Cc1cn2nc(C(=O)NCCc3ccccc3)cc2c(N2CCCC2)n1	none
Cc1ccc(CN2C[C@H]3CN(Cc4cccc(OC(F)(F)F)c4)CCN3C2=O)cc1	none
Cc1nc(C)c(CN(C)C2CCCN(CCc3ccccc3)C2)nc1C (configuration not stated)	none
COc1ccc2c(c1)nc1n2[C@@H](CN(Cc2nccs2)Cc2nccs2)COC1	none
Cc1cc(NS(=O)(=O)c2ccc(NC(=O)COc3c(C)cc(Br)cc3C)cc2)no1	none
Cc1ccc(C2NC(=O)N(CC(=O)NCc3ccccc3Cl)C3=C2C(=O)OC3)cc1 (configuration not stated)	none
CCc1ccccc1NC(=O)c1ccc(F)c(S(=O)(=O)N2CCN(c3cccc(Cl)c3)CC2)c1	none
CCc1cc(N2C[C@H]3CN(C4CCOCC4)C[C@@]3(C(=O)O)C2)nc(C)n1	none
COc1cccc(/C=C/c2onc(C)c2S(=O)(=O)N2CCC(C(=O)N3CCC(C)CC3)CC2)c1	none
C#CCNC(=O)C1=NOC2CN(C(=O)Nc3cccnc3)CC12 (configuration not stated)	none
Fc1ccc(-c2cc(CC3(NCC4CCCCC4)COC3)no2)cc1	none
COc1ccccc1N1CCN(C(=O)C2CC(=O)N(c3n[nH]c4cccc(F)c34)C2)CC1 (configuration not stated)	Pf Dd2 inh 7.1µM
CCOc1ccc(NC(=O)[C@H](Cc2ccccc2)N2Cc3ccccc3C2=O)cc1	none
Cc1ccc(CNC(=O)CCCc2nnc3n(C)c(=O)c4sccc4n23)cc1	none
COc1cccc(C(=O)Nc2ccc(NC(=O)c3ccc(C(C)(C)C)cc3)cc2)c1	none
C#CCN(C)C(=O)[C@@H](C)C1CC[C@@]2(C)Cc3sc(NC(=O)C4CC4)nc3[C@@H](C)[C@@H]2[C@H]1O (some centres not stated)	none
CCC(NC(=O)c1ccc2nc(-c3ccc(F)cc3)cn2c1)c1ncc(C)[nH]1 (configuration not stated)	Pf Dd2 inh 7.9µM
COc1cc2c(cc1Oc1ccccc1)NC(=O)C21CCN(c2ncccn2)CC1	none
Cc1nc(C2CCCCN2C(=O)Cc2ccccc2)n[nH]1 (configuration not stated)	none
Cn1cc2c3c(cccc31)CN(C(=O)c1cccc(Br)c1)CC2	none
CCCCn1cc(S(=O)(=O)c2ccc(C)c(C)c2)c(=O)c2cc(F)c(N(CC)CC)cc21	Pf Dd2 inh 13µM
CCS(=O)(=O)Nc1ccc(C2(C(=O)NCc3cccnc3)CCCCC2)cc1	none
O=C(CSc1nc2ccccc2nc1Cc1ccc(Cl)cc1)N1CCCCC1	none
O=C(c1cccs1)N1CC[C@@H]2COCCN(Cc3cccnc3)[C@@H]2C1	none
COc1ccc2sc(N(Cc3cccnc3)C(=O)COc3ccccc3)nc2c1	none
CN(CC1CCCN(CCc2cccc(C(F)(F)F)c2)C1)C(=O)c1ccc2[nH]ccc2c1 (configuration not stated)	Pf Dd2 inh 10µM
COc1cccc(N2CCN(C(=O)C3CC(=O)N(c4n[nH]c5cccc(F)c45)C3)CC2)c1 (configuration not stated)	none
CS(=O)(=O)Nc1ccc(C2(C(=O)NCC3CCCCC3)CCCCC2)cc1	none
COc1ccc(-c2c3c(nc4sc(C(=O)Nc5ccc(Cl)cc5)c(N)c24)CC(C)(C)CC3=O)cc1	Pf Dd2 inh 0.063µM
COC(=O)c1ccc(-n2nnc(-c3nc(-c4ccccc4Cl)no3)c2C)cc1	none
CSc1cccc(NC(=O)Nc2cccc(-c3ccc(N4CCCC4)nn3)c2)c1	none
COc1ccc(Cl)cc1NC(=O)C1CCN(c2nnc(C)c3c(C)n(-c4ccccc4)nc23)CC1	none
O=C1c2cc(N3CCOCC3)nc(-c3cccc(F)c3)c2CN1CC1CC1	none
O=C(c1cc2cc(F)ccc2[nH]1)N1CCC(CO)(CCCc2ccccc2)CC1	none
CCc1cccc(C)c1NC(=O)Nc1csc2c1CCCC2	none
